BL2 CD40 inh – CD40 pathway inhibition in BL2 cells. BL2 NF-kB luciferase reporter, CD40L-induced, 4 h. inhibition, % at 10 µM. 83,000 compounds, 0.94% hits. AID 1053188;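 active = mean inhibition of at least 50% with a set share of replicates also reaching that level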;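 note: 0% = neutral control wells and 100% = IKK inhibitor VII at 50 µM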
The depositor's hits bear a star; [ ] = another dose, or the depositor's remark. Only a selection was taken, and hits are over-represented in it overall.

How did Cc1nc2c(C(=O)N3CCC4(CC3)OCCO4)cnn2c(C)c1Cc1cccc(Cl)c1 do in these assays?
BL2 CD40 inh: -13

How did O=C(Nc1cccc(Cl)c1)OC1CN2CCC1CC2 (stereo not drawn) do in these assays?
BL2 CD40 inh: -51

How did C[C@]12CC[C@H](O)CC1=CCC1C2CC[C@@]2(C)C1CC[C@@H]2OCc1ccccc1 (stereo partly drawn) do in these assays?
BL2 CD40 inh: 7

Results for C[C@]12CC[C@H](O)C[C@@H]1CC[C@H]1[C@H]3CCC(=O)[C@@]3(C)CC[C@@H]12 ?
BL2 CD40 inh: 2

How did CC1=CC(O)C(O)C2(C)C1CC1OC(=O)CC3C(C)C(O)C(=O)C2C13CO (stereo not drawn) do in these assays?
BL2 CD40 inh: 33

Results for O=C(NC12CC3CC(CC(C3)C1)C2)OC1CN2CCC1CC2 (stereo not drawn) ?
BL2 CD40 inh: 11

Results for Cc1ccc(-c2nc3ccccc3c(=O)n2-c2cc(C)ccn2)cc1 ?
BL2 CD40 inh: -36

How did Cc1ccc(OC(=O)N(C)C[C@H]2OCc3ccccc3-c3c(n(C)c4ccccc34)C(=O)N([C@@H](C)CO)C[C@@H]2C)cc1 do in these assays?
BL2 CD40 inh: 31[25 µM]

Results for C[C@]12CC[C@H](O)C[C@H]1CC[C@@H]1[C@@H]2CC[C@]2(C)[C@@H](c3ccc(=O)oc3)CC[C@]12O ?
BL2 CD40 inh: 58*[25 µM]

How did COC(=O)C=CC(=O)NC1CCC2(O)C3Cc4ccc(O)c5c4C2(CCN3CC2CC2)C1O5 (stereo not drawn) do in these assays?
BL2 CD40 inh: 5[25 µM]

Results for c1ccc(C(c2ccccc2)c2ccncc2)cc1 ?
BL2 CD40 inh: -22

Results for O=C(CCN1C(=O)COc2ccccc21)N1CCC2(CC1)OCCO2 ?
BL2 CD40 inh: -4

How did Cc1ccsc1C(=O)C1CCCN(Cc2sc(N(C)C)nc2Cl)C1 (stereo not drawn) do in these assays?
BL2 CD40 inh: 6

How did O=C(c1c[nH]c2ccc(S(=O)(=O)N3CCOCC3)cc2c1=O)N1CCC2(CC1)OCCO2 do in these assays?
BL2 CD40 inh: 0

What do the screens show for `COC(=O)[C@@H]1[C@@H](CO)[C@@H]2Cn3c(ccc(-c4ccc(F)cc4)c3=O)[C@H]1N2C(=O)c1ccccc1F`?
BL2 CD40 inh: -13[25 µM]

What do the screens show for `CCOP(=S)(OCC)N1CCOCCOCCN(P(=S)(OCC)OCC)CCOCCOCC1`?
BL2 CD40 inh: 15

How did COc1ccc(C2=NCC(=S)Nc3ccc(Cl)cc32)cc1Cl do in these assays?
BL2 CD40 inh: 7

How did COc1ccc(OC)c(CC(=O)N(C)C2CCCN(Cc3ccccc3F)C2)c1 (stereo not drawn) do in these assays?
BL2 CD40 inh: 1

What do the screens show for `O=C(O)[C@@H]1[C@@H](CO)[C@@H]2Cn3c(ccc(C4=CCCCC4)c3=O)[C@H]1N2C(=O)Cc1ccccn1`?
BL2 CD40 inh: 0[25 µM]

How did CSc1ccc(C(=O)C2CCCN(CCCn3cccn3)C2)cc1 (stereo not drawn) do in these assays?
BL2 CD40 inh: -2

What do the screens show for `CC(=O)N1C[C@@H]2N[C@H](C1)C2c1ccc(Br)cc1` (stereo partly drawn)?
BL2 CD40 inh: -8

How did CC(C)(C)n1cc(C(=O)c2ccc3ccccc3c2O)cn1 do in these assays?
BL2 CD40 inh: 54*

How did COC(=O)[C@H]1[C@H](CO)[C@H]2Cn3c(ccc(-c4cccc(F)c4)c3=O)[C@@H]1N2Cc1ccncc1 do in these assays?
BL2 CD40 inh: -7[25 µM]

Results for Cc1cc([N+](=O)[O-])c(Cl)cc1NC(=O)C(C)C ?
BL2 CD40 inh: -1

Results for c1ccc2c(c1)OCC(C1=NCCN1)O2 (stereo not drawn) ?
BL2 CD40 inh: 19

What do the screens show for `CC(C)NC(=O)N1C[C@@H]2N[C@H](C1)C2c1ccc(Br)cc1` (stereo partly drawn)?
BL2 CD40 inh: 8

What do the screens show for `O=C1/C(=C/c2ccccc2)C[C@@]2(O)C3Cc4ccc(O)c5c4[C@@]2(CCN3CC2CC2)[C@H]1O5`?
BL2 CD40 inh: 85*[25 µM]

What do the screens show for `CCc1cccc(CC)c1N(COC)C(=O)CCl`?
BL2 CD40 inh: 3

What do the screens show for `Nc1ccccc1C(=O)OCC(=O)c1ccc2c(c1)OCCO2`?
BL2 CD40 inh: 34

How did NC(=O)c1c(Br)n(C2OC(CO)C(O)C2O)c2ncnc(N)c12 (stereo not drawn) do in these assays?
BL2 CD40 inh: 56*

What do the screens show for `CCCCC1C(=O)NC(=S)N(C)C1=O` (stereo not drawn)?
BL2 CD40 inh: 33*

Results for C[C@H]1CCCC(=O)CCC/C=C/c2cc(O)cc(O)c2C(=O)O1 ?
BL2 CD40 inh: 43*

Results for CC(=O)OCC12CC(OC(=O)CC(C)C)C(C)=CC1OC1C(O)C(OC(C)=O)C2(C)C12CO2 (stereo not drawn) ?
BL2 CD40 inh: 65*

What do the screens show for `O=C1NC2C(O)C(O)C(O)C(O)C2c2cc3c(c(O)c21)OCO3` (stereo not drawn)?
BL2 CD40 inh: 97*

What do the screens show for `CC(C)NC(C)C(=O)c1ccc2ccccc2c1` (stereo not drawn)?
BL2 CD40 inh: 9

High-throughput results as filed in PubChem.
